In PubChem BioAssay one finds outcome data, which are given here for 40 molecules.

For some assays here: Measured potencies and affinities stand elsewhere. Active and inactive are the calls of the source. Unless noted, no cut-off is given here; in the data, nearly all actives have IC50 up to about 0.91 µM.

For the first assay, the target named is Protein kinase 7 (PK7), Plasmodium falciparum 3D7 (PF3D7_0213400) (UniProt Q7YTF7). In words: inhibition of Plasmodium PK7 catalytic activity – biochemical, TCAMS antimalarial set, Kinase-Glo luminescence (AID 1159587; call rule not given here). The conditions noted are these: recombinant PfPK7, Kinase-Glo ATP depletion luminescence.
Chain of Protein kinase 7 (PK7), Plasmodium falciparum 3D7 (PF3D7_0213400) (Q7YTF7 1-343): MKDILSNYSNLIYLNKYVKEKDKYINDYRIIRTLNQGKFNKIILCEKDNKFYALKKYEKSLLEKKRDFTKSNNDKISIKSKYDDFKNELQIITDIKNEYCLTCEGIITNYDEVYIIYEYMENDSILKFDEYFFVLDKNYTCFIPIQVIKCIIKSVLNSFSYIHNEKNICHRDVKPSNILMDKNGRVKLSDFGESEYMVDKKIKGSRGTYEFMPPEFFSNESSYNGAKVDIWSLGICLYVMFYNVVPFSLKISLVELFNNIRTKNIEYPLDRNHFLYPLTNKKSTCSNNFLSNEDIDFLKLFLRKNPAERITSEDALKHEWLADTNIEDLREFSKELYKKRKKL
`O=C(NCCCCCN1CCC(c2c[nH]c3ccccc23)CC1)c1ccc(Cl)c(Cl)c1`: the outcome was inactive.

As for `COc1cc(Cc2cnc(N)nc2N)cc(OCCCCCC(N)=O)c1OC`, the result was inactive.

In the case of `O=C(/C=C/c1ccc(C(F)(F)F)cc1)NCCCCCN1CCN(C(=O)Nc2ccc(F)c(Cl)c2)CC1`, the result was inactive.

`O=C(NC1CC1)c1ccc(N2CCC(COc3cccc(F)c3)CC2)nc1`: the result was inactive.

For the molecule `O=C(Nc1cccc(CN2CCCN(Cc3ncc[nH]3)CC2)c1)c1cc2ccccc2s1`, the outcome was inactive.

For `O=c1cc(NCCCNCc2cc3c(Cl)cc(Cl)cc3[nH]2)[nH]c2ccccc12`, the outcome was inactive.

As to `COc1ccc(CNCc2ccc(-c3cccc(-c4nc5c(C)cccc5[nH]4)c3)cc2)cc1`, the result was inactive.

Consider `CN(C)Cc1cccc(CNC(=O)c2sccc2OCc2ccc(Cl)cc2)c1`, for which the result was inactive.

For `COc1cc2nc(SCC(C)C)n(CCCn3ccnc3)c(=N)c2cc1OC`, the result was inactive.

For the molecule `CCOc1ccc2nc(C)cc(NN=Cc3cccc(F)c3)c2c1`, the outcome was inactive.

On to `O=C(NC1CC1)c1ccc(N2CCC(Cc3ccccc3)CC2)c([N+](=O)[O-])c1`, for which the outcome was inactive.

Take `O=S(=O)(ON=C1CCc2ccccc21)c1ccc(Cl)cc1`: the outcome was inactive.

`CCc1cn2c3c(cc(C(=O)N[C@@H](Cc4cccc(F)c4)[C@H](O)CNC4CCOCC4)cc13)N(C)S(=O)(=O)CC2`: the result was inactive.

As for `COc1ccc(Cl)cc1NC(=O)C(C)Nc1ccc(-c2ccccc2)cc1` (stereo not given), the result was inactive.

For the molecule `CC(Cc1ccc(OCCCCOc2ccccc2)cc1)NCCc1ccc(Oc2ccccc2)cc1` (stereo not given), the outcome was inactive.

On to `OCCN1CCN(Cc2ccc(-c3cccc(-c4nc5ccc(C(F)(F)F)cc5[nH]4)c3)cc2)CC1`, for which the result was inactive.

On to `CCN(CC)CCN(Cc1ccc(-c2ccc(C(F)(F)F)cc2)cc1)C(=O)Cn1cc(CCCCc2cccc(F)c2F)c(=O)c2ccccc21`, for which the outcome was inactive.

Consider `O=c1c(NCCCN(Cc2ccc(F)cc2)c2ccccn2)c(NCc2cccnc2)c1=O`, for which the result was inactive.

Consider `COc1ccc(-c2ccc(NC(=O)c3ccc(F)cc3)cc2)cc1CN1CCCN(C)CC1`, for which the outcome was inactive.

`O=C(Nc1cncc(NC(=O)c2ccc(Cl)c(Cl)c2)c1)c1ccc(Cl)c(Cl)c1`: the result was inactive.

As to `CCn1cnc2c(Nc3cccc([N+](=O)[O-])c3)nc(N3CCC(N4CCCCC4)CC3)nc21`, the result was inactive.

Consider `NC1CCN(c2nc(NCCCc3ccc(O)cc3)nc(NCc3ccccc3-c3ccc(C(F)(F)F)cc3)n2)CC1`, for which the result was inactive.

As to `CC(C)CNC(=O)c1cncc(-c2cccc(CNC3Cc4ccccc4C3)c2)c1`, the outcome was inactive.

Consider `CC(C)COc1ccc(Cl)cc1Cc1nc(-c2nc3nc(N4CCN(C)CC4)ccc3[nH]2)cs1`, for which the result was inactive.

Regarding `COc1cc(OC)cc(C(=O)Nc2nc(-c3ccccn3)cs2)c1`, the result was inactive.

As for `O=C(Nc1ccccc1)Nc1ccc(-c2cccc(-c3nc4ccc(C(F)(F)F)cc4[nH]3)c2)cc1`, the result was inactive.

On to `CN(CCCCCN1CCC(NC(=O)Nc2ccc(Oc3ccccc3)cc2)C1)C(=O)/C=C/c1ccc(Cl)c(Cl)c1` (stereo not given), for which the outcome was inactive.

As to `CCCCNCc1ccc(-c2nc(CN(C(=O)Nc3cc([N+](=O)[O-])ccc3F)C3Cc4ccccc4C3)cs2)cc1`, the result was inactive.

For the molecule `Cc1cc(NC(=O)Nc2ccc3nccc(N4CCN(C)CC4)c3c2)ccc1Br`, the outcome was inactive.

With `CS(=O)(=O)c1cccc(-c2cnc(N)c3cc(-c4cccc(F)c4)ccc23)c1`, the result was inactive.

For the molecule `CC(C)Cn1c(Sc2ccc(C#N)c([N+](=O)[O-])c2)nnc1-c1ccccc1Cl`, the result was inactive.

On to `Cc1cc(C(=O)Nc2nc(-c3ccccn3)nc3ccsc23)no1`, for which the outcome was inactive.

With `Cc1cc(N(CCO)CCCN2CCCCC2)nc(Nc2ccc(Cl)cc2)n1`, the result was inactive.

As for `Cc1cccc(Cl)c1Nc1nnc(-c2cccc(C(=O)NC[C@@H]3CC[C@H]4C[C@@H]3C4(C)C)c2)o1`, the outcome was inactive.

For the molecule `C=CCOC(=O)N1CCC(CNCc2cccc(-c3cccc(-c4nc5c(C)cccc5[nH]4)c3)c2)C1` (stereo not given), the outcome was inactive.

Take `CCC1CCCCN1S(=O)(=O)c1ccc(NC(=O)c2cc(C)on2)cc1` (stereo not given): the result was inactive.

Regarding `COc1ccc(-c2ccc(S(=O)(=O)Nc3cc4c(cc3OC(C)C)CCNCC4)cc2)cc1`, the outcome was inactive.

Take `Cc1cccc(C(=O)Nc2ccnc(N3CCC(N(C)Cc4cccc(O)c4)CC3)c2)c1`: the outcome was inactive.

Take `CN1CCC(C(=O)Nc2cccc(-c3cccc(-c4nc5ccc(F)cc5[nH]4)c3)c2)CC1`: the outcome was inactive.

`Cc1cnc(Nc2ccccc2)nc1N[C@@H](CCCN)C(=O)Nc1ccccc1`: the outcome was inactive.

Another assay deals with Calcium-dependent protein kinase 4 (Plasmodium falciparum (isolate 3D7)) (UniProt Q8IBS5). Briefly: PfCDPK4 kinase inhibitors, biochemical, TCAMS library (AID 1159588). The note with it: recombinant PfCDPK4, Kinase-Glo ATP depletion luminescence.
Chain of Calcium-dependent protein kinase 4 (Plasmodium falciparum (isolate 3D7)) (Q8IBS5 whole entry, looked up): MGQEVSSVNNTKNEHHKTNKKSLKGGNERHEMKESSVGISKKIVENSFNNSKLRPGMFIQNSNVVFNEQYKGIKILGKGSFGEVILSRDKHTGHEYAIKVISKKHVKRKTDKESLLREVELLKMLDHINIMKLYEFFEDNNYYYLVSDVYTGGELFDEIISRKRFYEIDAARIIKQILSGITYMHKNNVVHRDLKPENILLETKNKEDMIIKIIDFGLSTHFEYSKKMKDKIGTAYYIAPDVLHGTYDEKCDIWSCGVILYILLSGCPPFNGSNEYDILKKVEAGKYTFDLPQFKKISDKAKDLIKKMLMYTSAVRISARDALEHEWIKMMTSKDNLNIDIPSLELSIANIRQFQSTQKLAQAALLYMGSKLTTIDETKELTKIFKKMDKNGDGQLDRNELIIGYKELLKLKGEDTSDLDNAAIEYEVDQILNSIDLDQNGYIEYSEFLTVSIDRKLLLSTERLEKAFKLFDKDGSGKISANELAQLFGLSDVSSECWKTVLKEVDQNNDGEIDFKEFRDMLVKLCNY
For the molecule `O=C(NCCCCCN1CCC(c2c[nH]c3ccccc23)CC1)c1ccc(Cl)c(Cl)c1`, the result was inactive.

On to `COc1cc(Cc2cnc(N)nc2N)cc(OCCCCCC(N)=O)c1OC`, for which the outcome was inactive.

For `O=C(/C=C/c1ccc(C(F)(F)F)cc1)NCCCCCN1CCN(C(=O)Nc2ccc(F)c(Cl)c2)CC1`, the result was inactive.

As to `O=C(NC1CC1)c1ccc(N2CCC(COc3cccc(F)c3)CC2)nc1`, the result was inactive.

On to `O=C(Nc1cccc(CN2CCCN(Cc3ncc[nH]3)CC2)c1)c1cc2ccccc2s1`, for which the outcome was inactive.

`O=c1cc(NCCCNCc2cc3c(Cl)cc(Cl)cc3[nH]2)[nH]c2ccccc12`: the outcome was inactive.

On to `COc1ccc(CNCc2ccc(-c3cccc(-c4nc5c(C)cccc5[nH]4)c3)cc2)cc1`, for which the outcome was inactive.

In the case of `CN(C)Cc1cccc(CNC(=O)c2sccc2OCc2ccc(Cl)cc2)c1`, the result was inactive.

Consider `COc1cc2nc(SCC(C)C)n(CCCn3ccnc3)c(=N)c2cc1OC`, for which the outcome was inactive.

For `CCOc1ccc2nc(C)cc(NN=Cc3cccc(F)c3)c2c1`, the outcome was inactive.

Consider `O=C(NC1CC1)c1ccc(N2CCC(Cc3ccccc3)CC2)c([N+](=O)[O-])c1`, for which the outcome was inactive.

Take `O=S(=O)(ON=C1CCc2ccccc21)c1ccc(Cl)cc1`: the outcome was inactive.

`CCc1cn2c3c(cc(C(=O)N[C@@H](Cc4cccc(F)c4)[C@H](O)CNC4CCOCC4)cc13)N(C)S(=O)(=O)CC2`: the result was inactive.

Regarding `COc1ccc(Cl)cc1NC(=O)C(C)Nc1ccc(-c2ccccc2)cc1` (stereo not given), the result was inactive.

Turning to `CC(Cc1ccc(OCCCCOc2ccccc2)cc1)NCCc1ccc(Oc2ccccc2)cc1` (stereo not given), the outcome was inactive.

In the case of `OCCN1CCN(Cc2ccc(-c3cccc(-c4nc5ccc(C(F)(F)F)cc5[nH]4)c3)cc2)CC1`, the outcome was inactive.

Take `CCN(CC)CCN(Cc1ccc(-c2ccc(C(F)(F)F)cc2)cc1)C(=O)Cn1cc(CCCCc2cccc(F)c2F)c(=O)c2ccccc21`: the result was inactive.

Regarding `O=c1c(NCCCN(Cc2ccc(F)cc2)c2ccccn2)c(NCc2cccnc2)c1=O`, the result was inactive.

Turning to `COc1ccc(-c2ccc(NC(=O)c3ccc(F)cc3)cc2)cc1CN1CCCN(C)CC1`, the outcome was inactive.

`O=C(Nc1cncc(NC(=O)c2ccc(Cl)c(Cl)c2)c1)c1ccc(Cl)c(Cl)c1`: the outcome was inactive.

As to `CCn1cnc2c(Nc3cccc([N+](=O)[O-])c3)nc(N3CCC(N4CCCCC4)CC3)nc21`, the result was inactive.

As for `NC1CCN(c2nc(NCCCc3ccc(O)cc3)nc(NCc3ccccc3-c3ccc(C(F)(F)F)cc3)n2)CC1`, the result was inactive.

With `CC(C)CNC(=O)c1cncc(-c2cccc(CNC3Cc4ccccc4C3)c2)c1`, the outcome was inactive.

On to `CC(C)COc1ccc(Cl)cc1Cc1nc(-c2nc3nc(N4CCN(C)CC4)ccc3[nH]2)cs1`, for which the result was inactive.

On to `COc1cc(OC)cc(C(=O)Nc2nc(-c3ccccn3)cs2)c1`, for which the result was inactive.

Take `O=C(Nc1ccccc1)Nc1ccc(-c2cccc(-c3nc4ccc(C(F)(F)F)cc4[nH]3)c2)cc1`: the outcome was inactive.

As to `CN(CCCCCN1CCC(NC(=O)Nc2ccc(Oc3ccccc3)cc2)C1)C(=O)/C=C/c1ccc(Cl)c(Cl)c1` (stereo not given), the outcome was inactive.

For the molecule `CCCCNCc1ccc(-c2nc(CN(C(=O)Nc3cc([N+](=O)[O-])ccc3F)C3Cc4ccccc4C3)cs2)cc1`, the outcome was inactive.

As for `Cc1cc(NC(=O)Nc2ccc3nccc(N4CCN(C)CC4)c3c2)ccc1Br`, the result was inactive.

`CS(=O)(=O)c1cccc(-c2cnc(N)c3cc(-c4cccc(F)c4)ccc23)c1`: the result was inactive.

As for `CC(C)Cn1c(Sc2ccc(C#N)c([N+](=O)[O-])c2)nnc1-c1ccccc1Cl`, the result was inactive.

For `Cc1cc(C(=O)Nc2nc(-c3ccccn3)nc3ccsc23)no1`, the result was inactive.

On to `Cc1cc(N(CCO)CCCN2CCCCC2)nc(Nc2ccc(Cl)cc2)n1`, for which the outcome was inactive.

In the case of `Cc1cccc(Cl)c1Nc1nnc(-c2cccc(C(=O)NC[C@@H]3CC[C@H]4C[C@@H]3C4(C)C)c2)o1`, the result was inactive.

In the case of `C=CCOC(=O)N1CCC(CNCc2cccc(-c3cccc(-c4nc5c(C)cccc5[nH]4)c3)c2)C1` (stereo not given), the outcome was inactive.

Turning to `CCC1CCCCN1S(=O)(=O)c1ccc(NC(=O)c2cc(C)on2)cc1` (stereo not given), the result was inactive.

Turning to `COc1ccc(-c2ccc(S(=O)(=O)Nc3cc4c(cc3OC(C)C)CCNCC4)cc2)cc1`, the outcome was inactive.

As to `Cc1cccc(C(=O)Nc2ccnc(N3CCC(N(C)Cc4cccc(O)c4)CC3)c2)c1`, the outcome was inactive.

`CN1CCC(C(=O)Nc2cccc(-c3cccc(-c4nc5ccc(F)cc5[nH]4)c3)c2)CC1`: the outcome was inactive.

For the molecule `Cc1cnc(Nc2ccccc2)nc1N[C@@H](CCCN)C(=O)Nc1ccccc1`, the result was inactive.
